High-throughput results: PubChem BioAssay, Buhrlage Lab, Dana-Farber Cancer Institute and Novartis Institutes for BioMedical Research (Cambridge, Mass)
A selection: hits, their analogues and other compounds. The true share with any hit is near 12%.
USP17 block = inhibitors of human USP17 deubiquitinase; inhibition, % at 50 µM; purified USP17, Ub-rhodamine cleavage fluorescence, 3 h; hit rate 6.5% among 47,000; A8MUK1; AID 1645855
USP30 block = blocks human USP30 ubiquitin-rhodamine cleavage | Q70CQ3 | purified USP30, Ub-rhodamine cleavage fluorescence | inhibition, % at 25 µM | hit rate 5.3% among 47,000 | AID 1645860
USP8 block = blocks human USP8 ubiquitin-rhodamine cleavage; P40818; purified USP8, Ub-rhodamine cleavage fluorescence, 30 min; inhibition, % at 20 µM; hit rate 4.2% among 47,000
Target sequence (P40818 whole entry, looked up): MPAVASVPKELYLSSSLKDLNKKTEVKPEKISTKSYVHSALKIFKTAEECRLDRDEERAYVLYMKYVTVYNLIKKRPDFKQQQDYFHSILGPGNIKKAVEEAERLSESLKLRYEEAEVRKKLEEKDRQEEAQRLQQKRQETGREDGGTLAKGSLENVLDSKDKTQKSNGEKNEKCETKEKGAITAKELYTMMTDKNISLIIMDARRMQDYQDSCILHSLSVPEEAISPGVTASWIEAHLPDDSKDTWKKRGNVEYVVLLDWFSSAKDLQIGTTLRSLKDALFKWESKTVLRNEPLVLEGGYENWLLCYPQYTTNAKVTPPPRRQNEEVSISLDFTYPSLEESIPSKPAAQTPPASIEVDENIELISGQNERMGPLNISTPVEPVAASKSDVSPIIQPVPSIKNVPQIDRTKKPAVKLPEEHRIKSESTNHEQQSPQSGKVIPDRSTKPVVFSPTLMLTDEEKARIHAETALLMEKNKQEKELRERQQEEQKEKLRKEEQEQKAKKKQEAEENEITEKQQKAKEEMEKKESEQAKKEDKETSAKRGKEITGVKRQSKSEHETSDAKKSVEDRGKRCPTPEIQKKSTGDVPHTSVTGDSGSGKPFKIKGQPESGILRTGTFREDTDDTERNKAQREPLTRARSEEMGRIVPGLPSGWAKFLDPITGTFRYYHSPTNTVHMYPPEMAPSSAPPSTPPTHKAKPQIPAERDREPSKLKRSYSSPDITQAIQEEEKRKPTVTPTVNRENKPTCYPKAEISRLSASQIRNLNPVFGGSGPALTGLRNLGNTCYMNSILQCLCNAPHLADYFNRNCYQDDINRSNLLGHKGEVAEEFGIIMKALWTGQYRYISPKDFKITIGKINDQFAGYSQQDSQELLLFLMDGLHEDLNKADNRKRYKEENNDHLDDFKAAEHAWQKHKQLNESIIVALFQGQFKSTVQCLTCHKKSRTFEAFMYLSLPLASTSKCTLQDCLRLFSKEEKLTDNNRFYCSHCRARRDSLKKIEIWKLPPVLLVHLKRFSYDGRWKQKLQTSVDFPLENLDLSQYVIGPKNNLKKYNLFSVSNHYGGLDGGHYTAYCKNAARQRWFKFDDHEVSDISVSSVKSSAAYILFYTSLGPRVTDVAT
* hit, by the source's call. Rule as the data show it: active = inhibition above about 30%; inactive = the rest.

SMILES | USP17 block | USP30 block | USP8 block
COc1ccc(-c2nc(-c3cc(OC)c(OC)c(OC)c3)no2)cc1 | 5 | 9 | -2
CC(C)(C)CC(=O)N1CCC(c2nc3c(nnn3Cc3ccccc3Cl)c(=O)[nH]2)CC1 | 2 | 20 | 6
COc1cccc(NC2=NS(=O)(=O)C(c3ccc(F)cc3)=C2C)c1 | 3 | 33* | -1
Cc1ccc(-c2csc3ncn(Cc4ccco4)c(=O)c23)cc1 | 30 | 9 | -1
Clc1ccc2c(Nc3ccc4c(c3)OCO4)ccnc2c1 | 56* | 53* | -66
CC(C)(C)c1cc(C[C@@H]2C[C@H](NC(=O)N3CCOCC3)C2(C)C)no1 | 39* | 69* | 23
COc1ccc(OC)c(NC(=O)C2=C(C)Nc3ncnn3C2c2ccccn2)c1 (configuration not stated) | 7 | 4 | 5
COc1cc(CCNC(=O)CCc2nc3cccnc3n2-c2ccccc2)cc(OC)c1OC | 7 | -21 | 18
CC1CCCN(C(=O)C2CCN(c3cncnc3N3CCOCC3)CC2)C1 (configuration not stated) | -11 | -10 | 6
O=C(NCc1ccco1)c1ccc(Cn2c(SCc3ccccc3)nc3ccncc32)cc1 | 88* | 74* | 35*
COc1nc(OC)nc(N2CCC(NC(=O)C(Cc3cccc(F)c3)NC(C)=O)CC2)n1 (configuration not stated) | 9 | 10 | 6
O=C(Cc1ccc(-n2c(=O)c3ccccc3n(CC(=O)Nc3ccc(Cl)cc3Cl)c2=O)cc1)NCc1ccco1 | 21 | 16 | 56*
O=C(Cc1ccc(F)cc1)NCC(=O)N1CCC2(CC1)NCCc1[nH]cnc12 | 1 | -13 | 22
Cc1ccc(C)c(-c2cc3c(=O)n(Cc4noc(CN5CCCCC5)n4)ccn3n2)c1 | -9 | -52 | -10
CCOC(=O)c1sc2nc(C)nc(NCc3ccccn3)c2c1C | 11 | 31* | 5
Cc1ccc(C(=O)CCC(=O)N2CCCC(c3nn(C)c4nccnc34)C2)cc1C (configuration not stated) | -22 | -95 | -30
Cc1cccc(CSc2nc(-c3ccco3)nc3c2c(=O)n(C)c(=O)n3C)c1 | 0 | 10 | -3
CC(OC(=O)c1cccc(N(C)C)c1)C(=O)Nc1sccc1C(N)=O (configuration not stated) | -4 | -54 | 32*
Cc1ccc2c(c1)[C@]1(C(=O)N2)N2CCC[C@H]2[C@@H](C(=O)c2ccccc2)[C@]12C(=O)Nc1ccccc12 | 0 | -16 | 17
O=C(Cn1c(=O)n(-c2ccc(CC(=O)NC3CCCC3)cc2)c(=O)c2ccccc21)Nc1ccccc1[N+](=O)[O-] | 21 | 16 | 80*
O=C(NCc1cnc2n1CCN(Cc1ccco1)C2)C1CC1 | -113 | -370 | -180
CCn1c(COc2ccc(Cl)c3cccnc23)nnc1SC(F)F | 18 | 40* | 13
O=c1cc(CN2CCc3ccccc3C2)nc2nc(NCc3ccc(Cl)cc3)[nH]n12 | 28 | 49* | -85
O=C(COc1ccccc1-c1nnc(-c2ccccc2)o1)NCc1ccccc1F | 5 | -2 | 9
Cc1cc(Cl)ccc1OCCCC(=O)NCc1ccc(F)cc1 | 11 | 21 | -23
SMILES | USP17 block | USP30 block | USP8 block
COc1cc(C(=O)NCC(c2ccccc2)c2c[nH]c3ccccc23)cc(OC)c1OC (configuration not stated) | 0 | -5 | -16
C[C@@H]1CC[C@H]2C(CN(C)CC(C)(O)c3ccccc3)C(=O)O[C@]23[C@H]1CC[C@@]1(C)O[C@@H]31 (some centres not stated) | -17 | -8 | -5
Cc1ccc(NC(=O)CC(c2cccc(F)c2)n2cccc2)cc1F (configuration not stated) | 28 | 23 | 9
O=C1C(O)=C(c2ccc(O)cc2)C(=O)C(O)=C1c1ccccc1 | 13 | 33* | 1
O=C(c1cccc(F)c1)N1CCN(c2cnn3c(C4CC4)nnc3c2)CC1 | -7 | -5 | -1
Cc1ccc(CNc2nc(N3CCN(C)CC3)nc3c2cnn3C)cc1 | 0 | 20 | 0
COCCC(=O)N1CCCC(c2nc(-c3ccncc3)cc(=O)[nH]2)C1 (configuration not stated) | 3 | -1 | 5
N#C/C(=C\c1ccc(C(F)(F)F)cc1)c1c[nH]c2ccccc12 | 32* | -25 | 4
COC(=O)N1CCn2c(c(C(=O)Nc3ccccc3)c3cccnc32)C1 | -5 | -38 | 9
COc1ccccc1-c1nc(-c2nnn(Cc3ccc(C)cc3)c2C)no1 | 4 | 30* | 5
Fc1ccc(OCCN2CCOC(c3ccc(Nc4ccccn4)cn3)C2)cc1 (configuration not stated) | -3 | -1 | 6
COc1ccc(Cn2ccc3nc(C)c(C(=O)N4CCOCC4)cc3c2=O)cc1 | -5 | 2 | -29
O=c1[nH]c(C2CCN(S(=O)(=O)c3ccc(S(=O)(=O)N4CCOCC4)cc3)CC2)nc2c1nnn2Cc1ccccc1Cl | 20 | 2 | -40
